# Records with an inconclusive call do not appear. A number with no mark means an inactive call. Calls of active or inactive are those of the source. The call rests on the fitted dose curve; in most records, active means well fitted activation curve with a large enough effect; inconclusive means small, poorly fitted or top-dose-only effect; inactive means no such curve, though single readings can be large or run the other way.
# Experiment: qHTS Assay for Agonists of the Relaxin Receptor RXFP1: V1B Hit Validation;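 further: counter-screen in HEK293 cells expressing V1B rather than RXFP1 for selectivity; nearly all actives have a fitted effect of over 65% in size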;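 on activation: cAMP accumulation with PDE4 inhibitor Ro 20-1724 present during compound exposure; 0% = buffer alone basal and 100% = 29 nM porcine relaxin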
# Conditions: HEK293 V1B cells, cAMP TR-FRET, 30 min; series mostly up to 115 µM; activation: at the top concentration
# How it was run: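 cAMP accumulation, read by TR-FRET competition after lysis, in V1B-expressing HEK293 cells given compound for 30 min at 37C with Ro 20174 present. Responses scaled between buffer basal and 29 nM porcine relaxin; Hill-equation EC50.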
# Potency means the concentration at half of the fitted maximal effect.
SMILES,Potency,activation
CCCC(=O)Nc1ncnc2c1ncn2[C@@H]1O[C@@H]2OP(=O)(O)OC[C@H]2[C@H]1OC(=O)CCC,0.868 µM (active),
COc1cccc(C(=O)CSc2nnc(-c3cc(OC)cc(OC)c3)o2)c1,10.9 µM (active),
Cc1ccc(CN(C)C(=O)c2ccccc2NC(=O)c2ccccc2)o1,,3.11% [at 127 µM]
CC(C)C(=O)Nc1ccc(Nc2ccccc2)cc1,,-2.7%
CN(C)S(=O)(=O)c1cccc(COc2ncnc3c(Cl)cc(Cl)cc23)c1,27.5 µM (active),
CCc1cc2c(=O)nc3n(c2s1)Cc1ccccc1/C3=C(/O)c1cccc([N+](=O)[O-])c1,3.89 µM (active),
CC(NC(=O)c1ccccc1NC(=O)c1ccco1)C(=O)O (stereo unspecified),,2.15% [at 127 µM]
O=C(Nc1ccccc1C(=O)N1CCNCC1)c1ccco1,,-5.42% [at 127 µM]
COc1ccc(C(=O)Nc2ccc(S(=O)(=O)Nc3onc(C)c3C)cc2)c(OC)c1,14.9 µM (active),
Cc1noc(NS(=O)(=O)c2ccc(N3Cc4ccccc4C3=O)cc2)c1C,11.9 µM (active),
CCS(=O)(=O)c1nc(S(=O)(=O)c2ccc(Cl)cc2)c(N2CCN(CCO)CC2)s1,34.6 µM (active),
CCCN(CCC)S(=O)(=O)c1cc(CN2C(=O)c3cccnc3C2=O)ccc1OC,30.9 µM (active),
COc1ccccc1CNS(=O)(=O)c1cc(CN2C(=O)c3cccnc3C2=O)ccc1OC,27.5 µM (active),
COC(=O)c1nc2ccc(N3CCOCC3)cc2c(C)c1C(=O)OC,34.6 µM (active),
NC(=S)c1cc2ccc(O)cc2oc1=O,4.35 µM (active),
COc1ccc(S(=O)(=O)N2CCOCC2)cc1NC(=O)CSc1ncnc2ccccc12,13.8 µM (active),
CCc1nnc(NC(=O)CSc2nc(C)nc3c2c(=O)n(C)c(=O)n3C)s1,9.74 µM (active),
N#Cc1c(N)nc(SCC(=O)C23CC4CC(CC(C4)C2)C3)c(C#N)c1-c1ccc(Cl)cc1,12.3 µM (active),
O=C(Nc1ccccc1C(=O)NCc1ccco1)c1ccco1,,4.18% [at 127 µM]
Cc1cccc2cc(C#N)c(SCC(=O)NCc3cccs3)nc12,19.4 µM (active),
CCCC(=O)Nc1ncnc2c1ncn2[C@@H]1O[C@@H]2COP(=O)(O)O[C@H]2[C@H]1OC(=O)CCC,1.38 µM (active),

# — PubChem BioAssay AID492948 (National Center for Advancing Translational Sciences (NCATS), 2010)
